The results in this text go back to PubChem BioAssay (NCI).

The structures appear in SMILES notation. The panel holds about 83,000 compounds, 20% with a hit somewhere; the sample as a whole holds those more often.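 Percent growth is the endpoint: 0 to 100 indicates growth inhibition (40 means 60% inhibition), 0 means no net growth, and negative values indicate cell death.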 A number with no mark means an inactive call. Calls of active or inactive are those of the source. The calls were made as follows: active = growth percent below 10; inactive = the rest.

Assay in all cases: NCI-60 one-dose screen, 48 h (100 = growth as untreated, 0 = no growth, -100 = all killed)
One experiment relates to HCT-15 colon. Conditions: 10 µM unless noted.
The next experiment has as its system HT29 colon. The settings on record: 10 µM unless noted.
A further experiment concerns SNB-19 CNS. The settings on record: 10 µM unless noted.
Another experiment concerns U251 CNS. Conditions: 10 µM unless noted.
For another experiment, the system named is PC-3 prostate. Conditions: 10 µM unless noted.
For the next experiment, the system named is SK-MEL-5 melanoma. Conditions: 10 µM unless noted.
A further experiment deals with UACC-62 melanoma. The settings on record: 10 µM unless noted.
In a further experiment the test system is LOX IMVI melanoma. Conditions: 10 µM.
For another experiment, the system named is SK-MEL-28 melanoma. Conditions: 10 µM unless noted.
Another experiment deals with SK-MEL-2 melanoma. Conditions: 10 µM unless noted.
In another experiment the test system is SN12C renal. Conditions: 10 µM unless noted.
For another experiment, the system named is UO-31 renal. Conditions: 10 µM unless noted.
Another experiment has as its system TK-10 renal. Conditions: 10 µM unless noted.
The test system of a further experiment is ACHN renal. Conditions: 10 µM unless noted.
A further experiment concerns CAKI-1 renal. Conditions: 10 µM unless noted.
For the next experiment, the system named is A498 renal. The settings on record: 10 µM unless noted.
The subject of the next experiment is CCRF-CEM leukemia. The settings on record: 10 µM unless noted.
The test system of another experiment is MOLT-4 leukemia. The settings on record: 10 µM unless noted.
In a further experiment the test system is EKVX NSCLC. Conditions: 10 µM unless noted.

Turning to `CC12CC[C@@H]3[C@]4(C)COC(c5cn[nH]c5-c5cccc(Br)c5)O[C@@H]4CC[C@@]3(C)[C@@H]1CC(C1=CCOC1=O)O2` (some centres undefined), the growth with HCT-15 colon is 23.3%; in the experiment with HT29 colon it was 23.2%; in the experiment with SNB-19 CNS, 51.2%; in the experiment on U251 CNS it was 32.1%; with PC-3 prostate, 12.9%; in the experiment with SK-MEL-5 melanoma, 3.56% (active). The growth with UACC-62 melanoma was 20.9%; in the experiment with LOX IMVI melanoma, -8.01% (active); in the experiment with SK-MEL-28 melanoma, 34%; in the experiment on SK-MEL-2 melanoma, 31.6%; with SN12C renal it was 43.3%; in the experiment with UO-31 renal it was 14.9%. Besides, the growth was 58.6% in the experiment with TK-10 renal; 26.5% in the experiment on ACHN renal; 39.9% in the experiment with CAKI-1 renal; 81.8% in the experiment on A498 renal; 9.66% (active) with CCRF-CEM leukemia; 4.43% (active) in the experiment with MOLT-4 leukemia.
For the compound `CCCCSc1nc(Nc2ccc(S(N)(=O)=O)cc2)c(C#N)c(-c2ccc(Cl)cc2)n1`, the growth with HCT-15 colon was -8.65% (active); in the experiment with HT29 colon, 8.86% (active); with SNB-19 CNS, 45.5%; in the experiment on U251 CNS it was -55.7% (active); in the experiment on PC-3 prostate, 55.8%; with SK-MEL-5 melanoma, 59.6%. Also, the growth in the experiment on UACC-62 melanoma is 48.4%; with LOX IMVI melanoma, -99.9% (active); in the experiment on SK-MEL-28 melanoma, 63%; in the experiment on SK-MEL-2 melanoma, 118%; with EKVX NSCLC, 34.7%; in the experiment on SN12C renal it was -20.3% (active). Further, the growth in the experiment on UO-31 renal is 14.6%; in the experiment on TK-10 renal, 77.1%; in the experiment on ACHN renal, -66.9% (active); with CAKI-1 renal, 55%; in the experiment on A498 renal it was 108%; with MOLT-4 leukemia, 52.8%.
On to `CC1(c2cc3cc(Br)ccc3oc2=O)NC(=O)c2c(/C=C/C(=O)OC3CC4CCC3(C)C4(C)C)cccc2N1` (centres undefined), for which the growth was 82.9% with HCT-15 colon; 88.7% in the experiment with HT29 colon; 72% with SNB-19 CNS; 69.8% in the experiment on U251 CNS; 36.5% with PC-3 prostate; 74.5% in the experiment on SK-MEL-5 melanoma. Besides, the growth in the experiment on UACC-62 melanoma is 79.8%; with LOX IMVI melanoma, 84.5%; in the experiment with SK-MEL-28 melanoma, 86.5%; in the experiment on SK-MEL-2 melanoma, 92.7%; with EKVX NSCLC, 62.1%; in the experiment with SN12C renal it was 75.5%. The growth is 59.8% in the experiment on UO-31 renal; 104% in the experiment on TK-10 renal; 76.6% with ACHN renal; 78.2% with CAKI-1 renal; 47% with MOLT-4 leukemia.
In the case of `O=C1/C(=C/C2=Cc3ccccc3OC2)SC(=S)N1c1ccccc1F`, the growth in the experiment on HCT-15 colon is 107%; with HT29 colon, 110%; with SNB-19 CNS, 98.2%; with PC-3 prostate, 95.7%; in the experiment with SK-MEL-5 melanoma it was 105%; with UACC-62 melanoma, 88.4%. Also, the growth with LOX IMVI melanoma was 101%; with SK-MEL-28 melanoma it was 105%; in the experiment on SK-MEL-2 melanoma, 107%; in the experiment on EKVX NSCLC, 98.8%; in the experiment on SN12C renal, 103%; with UO-31 renal it was 82.6%. The growth in the experiment with TK-10 renal is 105%; with ACHN renal, 107%; in the experiment on CAKI-1 renal, 99.1%; in the experiment with A498 renal, 122%; in the experiment with CCRF-CEM leukemia it was 97.5%; with MOLT-4 leukemia, 95.2%.
Take `COc1ccc(-c2ccnc(SCc3cc4cc(OC)ccc4[nH]c3=O)n2)cc1`: the growth in the experiment on HCT-15 colon is 10.5%; in the experiment on HT29 colon, 19.9%; in the experiment on SNB-19 CNS it was 36.3%; with U251 CNS, 22.7%; in the experiment on PC-3 prostate, 23.8%; with SK-MEL-5 melanoma, -3.59% (active). Besides, the growth is 16.4% in the experiment with UACC-62 melanoma; 18.7% with LOX IMVI melanoma; 36.5% in the experiment with SK-MEL-28 melanoma; 12.8% in the experiment with SK-MEL-2 melanoma; 34% in the experiment on EKVX NSCLC; 14.7% with SN12C renal. Also, the growth with UO-31 renal was 21.1%; in the experiment on TK-10 renal it was 36.8%; in the experiment on ACHN renal, 33.6%; in the experiment with CCRF-CEM leukemia, 6.65% (active); with MOLT-4 leukemia it was 4.45% (active).
In the case of `COc1c(F)ccc(C(=O)Nc2ccc3nc(NC(=O)C4CCCN(S(=O)(=O)c5ccc(Br)c(F)c5)C4)sc3c2)c1F` (centres undefined), the growth in the experiment with HCT-15 colon was 73.6%; in the experiment with HT29 colon, 78.2%; in the experiment with SNB-19 CNS, 81.9%; with U251 CNS, 69.8%; in the experiment on PC-3 prostate it was 62.6%; with SK-MEL-5 melanoma, 85.7%. Further, the growth is 72% in the experiment on UACC-62 melanoma; 78.9% in the experiment with LOX IMVI melanoma; 99.6% in the experiment on SK-MEL-28 melanoma; 88.6% in the experiment with SK-MEL-2 melanoma; 88.5% with EKVX NSCLC; 87.7% in the experiment with SN12C renal. Further, the growth is 72.1% with UO-31 renal; 122% in the experiment on TK-10 renal; 81.5% in the experiment with ACHN renal; 112% with A498 renal; 87.4% in the experiment on CCRF-CEM leukemia; 42.5% in the experiment with MOLT-4 leukemia.
For the compound `CC(C)c1sc(NC(=O)c2cc(NC(=O)c3cc(NC(=O)c4nccn4C)cn3C)cn2C)nc1C(=O)NCCCN(C)C`, the growth is 104% in the experiment with HCT-15 colon; 90.7% in the experiment on HT29 colon; 48.1% in the experiment on SNB-19 CNS; 30.2% in the experiment with U251 CNS; 46% in the experiment on PC-3 prostate; 73.5% with SK-MEL-5 melanoma. Also, the growth with UACC-62 melanoma is 66.3%; in the experiment with LOX IMVI melanoma, 29.8%; with SK-MEL-28 melanoma, 99%; in the experiment on SK-MEL-2 melanoma, 80.8%; in the experiment with EKVX NSCLC, 105%; with UO-31 renal, 98.1%. Further, the growth with TK-10 renal is 97.9%; with ACHN renal, 108%; in the experiment on CAKI-1 renal, 102%; in the experiment on A498 renal, 116%; in the experiment on CCRF-CEM leukemia it was 19.3%; in the experiment with MOLT-4 leukemia, 65.8%.
